Experimental data reported in the supplement of paper PMC6897291.

What was measured:
RIVA [1] = experiment: growth inhibition by drug alone (1 - RLU/untreated control) (fraction); higher = stronger inhibition; settings: 177Lu-lilotomab satetraxetan 0 ug/ml
Summary of the method: (§1)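 RIVA or U-2932 cells were left untreated or pretreated for 18 h with a radiolabelled anti-CD37 antibody conjugate (~600 MBq/mg) at 0.5 µg/ml for RIVA or 1 µg/ml for U-2932. The cells were then washed and seeded at 3,000 cells/well on plates pre-printed with the Selleck Cambridge Cancer Compound library, dosed at 10/100 nM for RIVA and 10/1,000 nM for U-2932. From day 3, RealTime-Glo luminescence was read daily after 1 h at 37°C. Growth inhibition was taken as one minus RLU over the mean of the untreated no-drug wells, of which there were 48 per plate.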

U-2932 [2] = experiment: growth inhibition by drug plus 177Lu-lilotomab satetraxetan (1 - RLU/untreated control) (fraction); higher = stronger inhibition; settings: 177Lu-lilotomab satetraxetan 1 ug/ml
Summary of the method: as §1

RIVA [3] = experiment: as above; settings: 177Lu-lilotomab satetraxetan 0.5 ug/ml
Summary of the method: as §1

U-2932 [4] = experiment: growth inhibition by drug alone (1 - RLU/untreated control) (fraction); higher = stronger inhibition; settings: 177Lu-lilotomab satetraxetan 0 ug/ml
Summary of the method: as §1

Compound | growth inhibition by drug alone (RIVA [1]; 10 nM, time (day): 3) | growth inhibition by drug alone (RIVA [1]; 10 nM, time (day): 4) | growth inhibition by drug alone (RIVA [1]; 10 nM, time (day): 5) | growth inhibition by drug alone (RIVA [1]; 10 nM, time (day): 6) | growth inhibition by drug alone (RIVA [1]; 100 nM, time (day): 3) | growth inhibition by drug alone (RIVA [1]; 100 nM, time (day): 4) | growth inhibition by drug alone (RIVA [1]; 100 nM, time (day): 5) | growth inhibition by drug alone (RIVA [1]; 100 nM, time (day): 6) | growth inhibition by drug plus 177Lu-lilotomab satetraxetan (U-2932 [2]; 10 nM, time (day): 3) | growth inhibition by drug plus 177Lu-lilotomab satetraxetan (U-2932 [2]; 10 nM, time (day): 4) | growth inhibition by drug plus 177Lu-lilotomab satetraxetan (U-2932 [2]; 10 nM, time (day): 5) | growth inhibition by drug plus 177Lu-lilotomab satetraxetan (U-2932 [2]; 10 nM, time (day): 6) | growth inhibition by drug plus 177Lu-lilotomab satetraxetan (U-2932 [2]; 1000 nM, time (day): 3) | growth inhibition by drug plus 177Lu-lilotomab satetraxetan (U-2932 [2]; 1000 nM, time (day): 4) | growth inhibition by drug plus 177Lu-lilotomab satetraxetan (U-2932 [2]; 1000 nM, time (day): 5) | growth inhibition by drug plus 177Lu-lilotomab satetraxetan (U-2932 [2]; 1000 nM, time (day): 6) | growth inhibition by drug plus 177Lu-lilotomab satetraxetan (RIVA [3]; 10 nM, time (day): 3) | growth inhibition by drug plus 177Lu-lilotomab satetraxetan (RIVA [3]; 10 nM, time (day): 4) | growth inhibition by drug plus 177Lu-lilotomab satetraxetan (RIVA [3]; 10 nM, time (day): 5) | growth inhibition by drug plus 177Lu-lilotomab satetraxetan (RIVA [3]; 10 nM, time (day): 6) | growth inhibition by drug plus 177Lu-lilotomab satetraxetan (RIVA [3]; 100 nM, time (day): 3) | growth inhibition by drug plus 177Lu-lilotomab satetraxetan (RIVA [3]; 100 nM, time (day): 4) | growth inhibition by drug plus 177Lu-lilotomab satetraxetan (RIVA [3]; 100 nM, time (day): 5) | growth inhibition by drug plus 177Lu-lilotomab satetraxetan (RIVA [3]; 100 nM, time (day): 6) | growth inhibition by drug alone (U-2932 [4]; 10 nM, time (day): 3) | growth inhibition by drug alone (U-2932 [4]; 10 nM, time (day): 4) | growth inhibition by drug alone (U-2932 [4]; 10 nM, time (day): 5) | growth inhibition by drug alone (U-2932 [4]; 10 nM, time (day): 6) | growth inhibition by drug alone (U-2932 [4]; 1000 nM, time (day): 3) | growth inhibition by drug alone (U-2932 [4]; 1000 nM, time (day): 4) | growth inhibition by drug alone (U-2932 [4]; 1000 nM, time (day): 5) | growth inhibition by drug alone (U-2932 [4]; 1000 nM, time (day): 6)
Cc1cc(Nc2cc(N3CCN(C)CC3)nc(Sc3ccc(NC(=O)C4CC4)cc3)n2)n[nH]1 [VX-680 (MK-0457, Tozasertib)] | -0.0364 | -0.0738 | -0.11 | -0.195 | -0.135 | -0.125 | -0.0167 | 0.173 | -0.00926 | 0.0675 | 0.118 | 0.172 | 0.272 | 0.279 | 0.311 | 0.494 | 0.594 | 0.628 | 0.652 | 0.658 | 0.458 | 0.547 | 0.616 | 0.727 | – | – | – | – | – | – | – | –
CC(C)n1c(/C=C/C(O)CC(O)CC(=O)O)c(-c2ccc(F)cc2)c2ccccc21 (configuration not stated) [Fluvastatin sodium (Lescol)] | -0.148 | -0.159 | -0.189 | -0.293 | -0.27 | -0.311 | -0.385 | -0.508 | -0.0533 | 0.0114 | 0.0651 | 0.148 | 0.00838 | 0.0135 | 0.0456 | 0.221 | – | – | – | – | – | – | – | – | 0.0449 | -0.0165 | -0.0177 | 0.0304 | -0.0194 | -0.0389 | -0.0543 | 0.0255
Cc1nc(N)sc1-c1ccnc(Nc2ccc(N3CCOCC3)cc2)n1 | -0.0458 | -0.131 | -0.156 | -0.327 | -0.0826 | -0.139 | -0.133 | -0.233 | -0.0148 | 0.00212 | 0.025 | 0.0655 | 0.0555 | 0.0326 | 0.0942 | 0.374 | – | – | – | – | – | – | – | – | – | – | – | – | – | – | – | –
CCOc1cc2ncc(C#N)c(Nc3ccc(F)c(Cl)c3)c2cc1NC(=O)/C=C/CN(C)C [Pelitinib (EKB-569)] | -0.202 | -0.214 | -0.259 | -0.439 | -0.558 | -0.51 | -0.627 | -0.809 | -0.0948 | -0.0187 | -0.0319 | -0.0653 | 0.276 | 0.3 | 0.292 | 0.357 | 0.334 | 0.432 | 0.448 | 0.476 | 0.182 | 0.368 | 0.372 | 0.405 | – | – | – | – | – | – | – | –
Cn1cncc1[C@@](N)(c1ccc(Cl)cc1)c1ccc2c(c1)c(-c1cccc(Cl)c1)cc(=O)n2C [Tipifarnib (Zarnestra)] | -0.055 | -0.241 | -0.428 | -0.678 | -0.0203 | -0.124 | -0.267 | -0.517 | 0.0185 | 0.0674 | 0.106 | 0.1 | 0.777 | 0.805 | 0.847 | 0.882 | – | – | – | – | – | – | – | – | 0.0908 | 0.0396 | 0.00741 | -0.0584 | 0.757 | 0.8 | 0.836 | 0.863
